Screening data from PubChem BioAssay.
Gal4-VP16 FLuc: inhibits Gal4-VP16 luciferase reporter, ROR gamma counter-screen; 310,000 compounds, 3.5% hits; Potency, µM (series often up to 53.6 µM), for inactives: at the highest dose activity, negative = inhibition, most hits filed as inhibitors; Drosophila S2 Gal4-VP16 UAS-luciferase, luminescence, 20 h;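 note: Gal4-VP16 expression switched on by copper sulfate through the metallothionein promoter; potency is the fitted concentration of half-maximal effect; % is set by controls: 0 for no effect and ±100 for the full control effect; nearly all actives have a fitted effect of over 50% in size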
MCF10A rerep: DNA re-replication induction in MCF 10a cells | MCF 10A DNA re-replication, Hoechst nuclear intensity, 48 h | Potency, µM (doses to about 46.1 µM), for inactives: at the top dose activity, positive = re-replication, usual class: activators | 350,000 compounds, 2.9% hits | AID 624296; note: potency is the fitted concentration of half-maximal effect; % of control where 0% means no effect; nearly all actives have a fitted effect of over 50% in size
BCR signal inh: inhibitors of chronic active B-cell receptor signaling; ABC-DLBCL IkBa-CBG/CBR reporter, luminescence ratio, 4 h; Potency, µM (top dose mostly 46.1 µM), inactives show top-dose activity change, negative = inhibition, most hits filed as inhibitors; 340,000 compounds, 0.05% hits; AID 493014; active = well fitted inhibition curve with a large enough effect in the signal ratio, with a control signal flat, not every such curve was filed as active; inconclusive = small, poorly fitted or top-dose-only effect, or effect the other way, or a change in a side signal; the % refers to the signal ratio;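 note: potency is the fitted concentration of half-maximal effect; plate controls were basal doxycycline-induced cells for no effect and cells given 10 µM MG132 for full effect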
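Concentration-response series (up to 46 uM) were applied to TMD8 dual-reporter cells for 4 h at 37C with doxycycline. Green/red ratio, after filter-overlap correction, defined %Activity; red signal alone was normalised to basal cells and zero luminescence.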
SW480 rereplic: induces DNA re-replication in SW480 colon adenocarcinoma cells | SW480 DNA re-replication, Hoechst DNA content imaging, 48 h | Potency, µM (series often up to 46.1 µM), inactives show at the highest dose re-replication activation, actives largely listed as activators | 340,000 compounds, 1.8% hits; note: potency is the fitted concentration of half-maximal effect; % of control where 0% means no effect; nearly all actives have a fitted effect of over 55% in size
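First, 250 cells per well were seeded. Next, compound or vehicle (23 nL) was pinned in, plates sat 48 hr at 37 C. Finally Hoechst was added for 40 min before fluorescence scanning.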
RORg inh: blocks mouse ROR gamma transcriptional activity. P51450. Drosophila S2 Gal4-RORgamma UAS-luciferase reporter, 20 h. Potency, µM (titrated, usually from 53.6 µM), without a hit: at the top dose activity change, negative = inhibition, actives largely listed as inhibitors. 310,000 compounds, 5.4% hits. AID 2551; note: potency is the fitted concentration of half-maximal effect; % is set by controls: 0 for no effect and ±100 for the full control effect; nearly all actives have a fitted effect of over 60% in size
Target sequence (P51450 whole entry, looked up, the tested form may be a part): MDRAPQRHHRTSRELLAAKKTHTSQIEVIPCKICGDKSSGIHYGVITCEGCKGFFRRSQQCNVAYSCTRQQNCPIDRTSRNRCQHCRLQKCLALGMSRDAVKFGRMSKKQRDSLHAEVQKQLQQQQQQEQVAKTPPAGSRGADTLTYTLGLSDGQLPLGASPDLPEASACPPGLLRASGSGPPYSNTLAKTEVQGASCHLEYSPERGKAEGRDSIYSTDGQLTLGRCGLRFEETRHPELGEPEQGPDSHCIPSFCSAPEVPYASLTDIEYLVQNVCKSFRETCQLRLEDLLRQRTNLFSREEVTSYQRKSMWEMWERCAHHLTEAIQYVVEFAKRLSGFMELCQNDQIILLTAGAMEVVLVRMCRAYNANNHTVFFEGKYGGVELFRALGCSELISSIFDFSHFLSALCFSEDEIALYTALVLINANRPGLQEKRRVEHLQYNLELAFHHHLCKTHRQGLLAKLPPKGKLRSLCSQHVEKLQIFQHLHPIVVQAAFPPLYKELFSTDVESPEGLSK
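Compounds are pin-transferred onto Drosophila Schneider cells expressing a copper-inducible Gal4–ROR gamma transactivation domain fusion. After 1 hr, copper sulfate is added to 700 uM final; luciferase is read 20 hr later.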
Giardia kill: Giardia lamblia killing | activity change, % at 7.66 µM, hits read low | 340,000 compounds, 0.15% hits | Giardia lamblia trophozoite viability; in the data active = activity change below about -80%; inconclusive = between about -30% and that limit;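 note: parasites exposed to compound for two days anaerobically before the ATP read; % is set by controls: 0 for no effect and ±100 for the full control effect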
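Media and compound were dispensed first, then trophozoites at 100 cells/well; plates sat 48 hrs at 37 deg C without oxygen before ATP luminescence reagent was added and read after 15-30 min at room temperature.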
* = called active by the depositor; ? = inconclusive; · = no result given; ! = a repeat was not active; [ ] = remark or other dose. The list is not random: actives were taken first. Their share in the collection is about 8.3%. Unless noted, calls come from the whole dose curve; as a rule, active = well fitted curve in the direction sought with a large enough effect; inconclusive = small, poorly fitted or top-dose-only effect, or another doubt; inactive = no such curve, though single readings can be large; an effect the other way counts as inactive or inconclusive.

SMILES	Gal4-VP16 FLuc	MCF10A rerep	BCR signal inh	SW480 rereplic	RORg inh	Giardia kill
COc1cccc(-n2nc(C#N)c(Cl)cc2=O)c1	7.08µM*	4.47µM*	?	?	3.55µM*	-18.9
Cc1ccccc1NC(=S)NCc1ccc(Cl)cc1	3.98µM*	-3.2%	14.9%	-4.3%	2.82µM*	-10.6
Cc1ccc(-c2nnn(CC(=O)NC(=O)NC3CCCCC3)n2)cc1	·	?	3.9%	3.1%	·	2.7
CCOC(=O)C1CCN(C(=O)COC(=O)CN(C)S(=O)(=O)c2ccc(NC(C)=O)cc2)CC1	·	6.7%	·	-0.1%	·	-8.0
CC(C)Cn1nnnc1S(=O)(=O)Cc1ccccc1	7.1%	·	·	·	14.2%	·
COc1ccc(NC(=O)c2ccc([N+](=O)[O-])o2)cc1	·	16.4µM*	?	2.59µM*	·	-94.9*
COc1ccc(NC(=O)[C@H](Cc2c[nH]c3ccccc23)NC(=O)[C@@H]2Cc3ccccc3CN2)cc1	2.5%	14.6µM*	28.2%	?	-14.1%	4.3
C/C(=C\C(=O)Nc1nccs1)c1ccccc1	11.2µM*	0.3%	·	3.3%	8.91µM*	-1.8
Cc1c(Cc2ccc3c(c2)OCO3)sc(NC(=O)c2ccccc2)c1C(N)=O	1.0%	13µM*	3.5%	8.9%	24.5%	-3.9
CC(C)(C)C(=O)NC(NC(=S)Nc1sc2c(c1C#N)CCCC2)C(Cl)(Cl)Cl (centres undefined)	?	?	17.2%	11.3%	10µM*	6.6
CC1(C)N=C(SCC(=O)Nc2ccc(Cl)cc2)C(c2ccccc2)=N1	-14.3%	6.6%	?	4.4%	-4.7%	0.8
Cn1c(=O)cnc2cnc(Oc3ccccc3)nc21	8.9%	·	·	·	14.0%	·
CC(C)(C)C(=O)NC(=S)NNC(=O)c1ccc(-c2ccccc2)cc1	15.8µM*	?	?	?	?	-5.5
CCCCNc1nc2ccccc2[nH]1	5.8%	-4.8%	?	-9.0%	27.3%	13.5
Brc1cc(Cc2nnc(-c3ccccc3)o2)c(Br)s1	-14.4%	?	-9.2%	5.3%	?	10.5
COc1ccc(NC(=O)COc2cc(O)c3c(c2)OC(C)(C)CC3=O)cc1	-8.0%	5.5%	-0.4%	26.2%	18.3%	45.4
CCc1ccccc1OCC(=O)OCC(=O)Nc1cc(C)on1	·	-3.2%	4.9%	-6.0%	·	-13.7
O=C(Nc1ccc2c(c1)OCO2)c1ccccn1	·	?	?	9.0%	·	-27.3
CCN(CC)S(=O)(=O)c1ccc(C(=O)OCC(=O)NCCN2C(=O)CSC2=O)cc1	3.9%	5.4%	2.1%	-55.5%	-18.5%	2.5
N#CC1=C2SCC(O)(c3ccccc3)N2C(=O)CC1c1ccccc1F (centres undefined)	17.4%	23.1µM*	?	?	4.2%	8.4
CCc1nc(SCC(=O)Nc2ccccc2OC)c2c(C)c(C)sc2n1	-15.9%	20.6µM*	?	14.1%	25.3%	15.5
CCOc1ccc(C(CCc2ccccc2)NC(=O)c2ccccc2OC)cc1OCC (centres undefined)	?	20.6µM*	19.2%	?	7.94µM*	-1.6
CCOC(=O)c1c(C)[nH]c(C)c1S(=O)(=O)N(C)CC(=O)Nc1cccc(C)n1	?	4.7%	4.6%	-11.1%	-4.8%	13.1
N#Cc1c(NC(=S)NC(=O)Cc2cccs2)sc2c1CCCCC2	15.8µM*	6.2%	-0.7%	-8.3%	5.01µM*	3.1
COc1ccc(-c2cc(C(F)(F)F)n3nc(C(=O)N4CCCCC4)cc3n2)cc1	1.3%	9.0%	?	7.4%	22.1%	-14.6
SMILES	Gal4-VP16 FLuc	MCF10A rerep	BCR signal inh	SW480 rereplic	RORg inh	Giardia kill
COc1ccc(-n2c(SCC(=O)N3CCc4ccccc43)nnc2-c2c[nH]c3ccccc23)cc1	-8.6%	-2.2%	1.6%	1.6%	-2.1%	-5.6
COc1ccc(-c2ccc(SCC(=O)NC3CCCC3)nn2)cc1OC	3.8%	?	-12.5%	-29.1%	-5.8%	16.9
COc1ccc(C(=O)NNC(=O)Cc2nc3nc(C)cc(C)n3n2)cc1	-2.2%	-0.5%	0.6%	-0.2%	-12.9%	-19.9
Cc1ccc(-c2csc3nc4c5ccccc5c(NCCCN5CCOCC5)nn4c(=O)c23)cc1	-3.8%	·	0.9%	·	-7.0%	·
O=C(CCCN1CCC(C(=O)c2ccc(F)cc2)CC1)c1ccc(F)cc1	-2.2%	20.6µM*!	0.0%	-25.5%	-11.8%	-8.5
CCOc1ccc(C2c3[nH]c4ccccc4c3CCN2CCCn2cccn2)cc1 (centres undefined)	24.0%	12.5%	?	-84.1%	43.3%	-19.8
O=C(N/N=C/c1ccccc1[N+](=O)[O-])c1ccc2c(c1)OCCO2	7.08µM*	0.6%	-0.6%	9.0%	3.55µM*	?
O=C(NC1=NCCS1)c1csc2ccccc12	?	1.5%	-2.6%	-1.6%	7.94µM*	-19.5
CCCCCCNC(=O)c1c[nH]c2ccc(S(=O)(=O)N(C)c3ccc(C(C)C)cc3)cc2c1=O	·	·	-7.4%	·	·	·
Cc1cc(=O)[nH]c(N/N=C/CCc2ccccc2)n1	7.8%	-4.9%	-1.1%	5.0%	?	1.7
CC(C)(C)OC(=O)N(CCc1ccccc1)Cc1ccccc1OCc1ccc(NC(=O)C2CCC2)cc1	·	6.51µM*	·	?	·	10.6
Cc1cc2ccccc2n1CCNC(=O)c1ccccc1	2.51µM*	?	10.3%	23.2%	4.47µM*	-29.7
NC(=O)c1c(NC(=S)Nc2ccc(F)cc2)sc2c1CCCC2	-87.1%	-5.8%	?	-8.9%	10µM*	-0.1
O=C(c1ccccc1[N+](=O)[O-])N1N=C(c2ccccc2)CC1(O)C(F)(F)F (centres undefined)	-21.5%	8.2%	?	5.5%	?	10.3
CC(C)(C)c1ccc(OCCNC(=S)NC(=O)c2cccnc2)cc1	?	27.2%	2.5%	-0.6%	12.6µM*	-0.5
CC(C)CC1c2[nH]c3ccccc3c2CCN1CCCn1cccn1 (centres undefined)	5.0%	?	-9.0%	-93.9%	22.5%	9.4
Cc1ccc(CC(=O)c2ccc(Cl)cc2)cc1	22.5%	-2.6%	?	-11.3%	14.7%	22.9
CC(=O)c1cccc(NC(=S)NC(=O)c2ccccc2Cl)c1	-85.7%	-5.2%	?	-4.4%	12.6µM*	9.9
COc1cccc(CCc2nnc(CCC(=O)N(C)C3CC(C)(C)NC(C)(C)C3)o2)c1	-11.4%	-3.8%	-2.0%	-13.6%	8.9%	-19.7
C/C(=N\Nc1ccc2nncn2n1)c1ccccn1	?	?	-14.2%	-1.4%[9.22 µM]	8.91µM*	2.0
CN1N=C(N)c2cn(C3OC(COP(=O)(O)O)C(O)C3O)c3ncnc1c23 (centres undefined)	·	4.2%	·	1.3%	·	-6.0
